{"source": "PubChem BioAssay AID651610", "about": "(Broad Institute, 2012)", "note": "About 3,900 (1.1%) of roughly 360,000 compounds were called active. Shown is part of a subset that was picked to be rich in actives. A number with no mark means an inactive call.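 How the source made its calls: active means mean replicate inhibition score of at least 50 and every replicate individually at or above 50; inconclusive means only one of the two criteria met; inactive means mean below 50 and not all replicates reaching 50.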", "data": [{"test": "blockers of JRFL envelope-mediated fusion – HeLa-JRFL effector, CEM21 target cells, luciferase, primary screen (AID 651610);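 further: 0% = plate neutral controls and 100% = maraviroc near 300 nM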", "details": "HeLa-JRFL Env/CEM21 cell fusion, stronger effect = higher value; at 16.7 µM unless noted", "values": [{"smiles": "CO[C@@H]1CN(C)C(=O)c2cc(NC(C)=O)ccc2OC[C@@H](C)N(C(=O)NC2CCCCC2)C[C@H]1C", "inhibition": "27.6%"}, {"smiles": "O=C(N[C@@H]1C=C[C@H](CC(=O)N2CCCCC2)O[C@H]1CO)c1cccc(F)c1", "inhibition": "2.78%"}, {"smiles": "C[C@@H]1CCCCO[C@@H](CN(C)CC2CC2)[C@@H](C)CN([C@H](C)CO)C(=O)c2cc(NC(=O)C3CCCCC3)ccc2O1", "inhibition": "19.6%"}, {"smiles": "COc1ccc([Si](C)(C)[C@@H]2[C@@H](CCO)O[C@]3(C(=O)N(Cc4ccccc4)c4ccc(N5CCC5=O)cc43)[C@H]2C)cc1", "inhibition": "15.1%"}, {"smiles": "COc1ccc(NC(=O)Nc2ccc3c(c2)C(=O)N([C@H](C)CO)C[C@@H](C)[C@@H](CN(C)C(=O)NC(C)C)OCCCC[C@H](C)O3)cc1", "inhibition": "-15.9%"}, {"smiles": "COc1cccc(-c2cnc3c(c2)C(=O)N([C@H](C)CO)C[C@@H](C)[C@H](CN(C)Cc2ccc(F)cc2)O3)c1", "inhibition": "7.73%"}, {"smiles": "C[C@H](CO)N1C[C@H](C)[C@@H](CN(C)C(=O)Nc2cccc3ccccc23)OCCCC[C@H](C)Oc2ccc(N(C)C)cc2C1=O", "inhibition": "67.4% (active)"}, {"smiles": "CCCC(=O)Nc1ccc2c(c1)OC[C@@H](C)N(CC1CCOCC1)C[C@H](C)[C@H](OC)CN(C)C2=O", "inhibition": "-7.57%"}, {"smiles": "C[C@@H]1CN([C@@H](C)CO)S(=O)(=O)c2ccc(C#CC3(O)CCCC3)cc2O[C@H]1CN(C)C(=O)c1ccncc1", "inhibition": "-22.7%"}, {"smiles": "C[C@@H]1CN([C@@H](C)CO)C(=O)c2cc(C#CCc3ccccc3)cnc2O[C@@H]1CN(C)C(=O)C1CCOCC1", "inhibition": "6.96%"}, {"smiles": "C[C@H]1CCCCO[C@H](CN(C)C(=O)NC2CCCCC2)[C@@H](C)CN([C@@H](C)CO)C(=O)c2cc(NC(=O)Nc3ccc4c(c3)OCO4)ccc2O1", "inhibition": "62.7% (active)"}, {"smiles": "CCC(=O)N1C[C@H](C)[C@H](OC)CN(C)C(=O)c2cc(NC(=O)Nc3cccc(F)c3)ccc2OC[C@@H]1C", "inhibition": "-5.04%"}, {"smiles": "COc1ccc([Si](C)(C)[C@H]2[C@H](CCO)O[C@@]3(C(=O)N(Cc4cccc(N5CCOC5=O)c4)c4ccccc43)[C@@H]2C)cc1", "inhibition": "61.7% (active)"}, {"smiles": "O=C(C[C@@H]1C[C@H]2c3cc(NS(=O)(=O)c4ccc(F)cc4)ccc3O[C@H]2[C@@H](CO)O1)NCc1ccccc1F", "inhibition": "56.4% (active)"}, {"smiles": "Cc1noc(C)c1S(=O)(=O)Nc1ccc2c(c1)C(=O)N([C@H](C)CO)C[C@@H](C)[C@@H](CN(C)C(=O)C1CCCCC1)OCCCC[C@@H](C)O2", "inhibition": "2.09%"}, {"smiles": "OCCN1CCN(C(=S)c2ccc(-c3ccccc3)cc2)CC1", "inhibition": "71.3% [at 12.3 µM] (active)"}, {"smiles": "C[C@@H]1CN([C@@H](C)CO)C(=O)Cc2cc(NS(C)(=O)=O)ccc2O[C@H]1CN(C)S(=O)(=O)c1ccc(F)cc1", "inhibition": "-0.637%"}, {"smiles": "CS(=O)(=O)Nc1ccc2c(c1)[C@H]1C[C@H](CC(=O)NCc3ccc(Cl)cc3)O[C@@H](CO)[C@H]1O2", "inhibition": "-3.71%"}, {"smiles": "CN(C)CC(=O)Nc1ccc2c(c1)[C@H]1C[C@@H](CC(=O)NCc3ccc(-c4ccccc4)cc3)O[C@H](CO)[C@H]1O2", "inhibition": "19.8%"}, {"smiles": "C[C@H](CO)N1C[C@H](C)[C@@H](CN(C)C(=O)C2CC2)Oc2cc(-c3cccc(C#N)c3)ccc2S1(=O)=O", "inhibition": "6.81%"}, {"smiles": "C[C@H](CO)N1C[C@H](C)[C@H](CN(C)C)Oc2cc(C#CC3CC3)ccc2S1(=O)=O", "inhibition": "-1.04%"}, {"smiles": "Cc1noc(C)c1NC(=O)Nc1ccc2c(c1)C(=O)N([C@H](C)CO)C[C@@H](C)[C@H](CN(C)S(=O)(=O)c1ccc(Cl)cc1)OCCCC[C@H](C)O2", "inhibition": "-20.3%"}, {"smiles": "C[C@@H]1CN([C@@H](C)CO)S(=O)(=O)c2ccc(-c3cccnc3)cc2O[C@H]1CN(C)CC1CCOCC1", "inhibition": "-3.87%"}, {"smiles": "Cc1ccc(S(=O)(=O)Nc2ccc3c(c2)C(=O)N([C@@H](C)CO)C[C@@H](C)[C@@H](CN(C)Cc2ccc(C(F)(F)F)cc2)OCCCC[C@@H](C)O3)cc1", "inhibition": "79.2% (active)"}, {"smiles": "C[C@@H]1CN([C@@H](C)CO)C(=O)c2cc(NC(=O)Nc3ccc4c(c3)OCO4)ccc2O[C@@H]1CN(C)C(=O)Nc1ccc2c(c1)OCO2", "inhibition": "16%"}, {"smiles": "CCCNC(=O)N(C)C[C@H]1Oc2ncc(-c3ccc(F)cc3)cc2C(=O)N([C@H](C)CO)C[C@H]1C", "inhibition": "-0.986%"}, {"smiles": "C[C@H]1CN([C@@H](C)CO)C(=O)c2cc(Br)cnc2O[C@@H]1CN(C)S(=O)(=O)c1ccc(F)cc1", "inhibition": "48%"}, {"smiles": "N#C[C@H]1[C@H](c2ccc(-c3ccccc3)cc2)[C@@H](CO)N1C(=O)Cc1ccccc1", "inhibition": "-31.2%"}, {"smiles": "C[C@@H]1CCCCO[C@H](CN(C)C(=O)CCCN(C)C)[C@H](C)CN([C@H](C)CO)C(=O)c2cc(NC(=O)CCC(F)(F)F)ccc2O1", "inhibition": "6%"}, {"smiles": "O=C(C[C@@H]1C[C@H]2c3cc(NC(=O)Nc4ccccc4)ccc3O[C@H]2[C@@H](CO)O1)NC1CCCCC1", "inhibition": "6.41%"}, {"smiles": "COc1ccc(NC(=O)N(C)C[C@@H]2Oc3ccc(NC(=O)Cc4cn(C)c5ccccc45)cc3CC(=O)N([C@@H](C)CO)C[C@H]2C)cc1", "inhibition": "-18.3%"}, {"smiles": "CN1CCN(C(=O)C[C@H]2C[C@@H]3c4cc(NC(=O)Nc5ccc(C(F)(F)F)cc5)ccc4O[C@@H]3[C@H](CO)O2)CC1", "inhibition": "7.48%"}, {"smiles": "CN1C(=O)c2cc(NS(=O)(=O)CC(F)(F)F)ccc2OC[C@H]2O[C@@H](CC(=O)NCc3ccc(Cl)c(Cl)c3)CC[C@@H]21", "inhibition": "-8.14%"}, {"smiles": "CO[C@@H]1CN(C)C(=O)c2ccc(NC(=O)c3ccc(F)cc3)cc2OC[C@H](C)NC[C@@H]1C", "inhibition": "-0.21%"}, {"smiles": "C[C@@H]1CN([C@@H](C)CO)S(=O)(=O)c2ccc(C#CC3CCCC3)cc2O[C@H]1CN(C)S(C)(=O)=O", "inhibition": "6.95%"}]}]}
